# Measured values reported in PMC5540273 (PLoS ONE, 2017).
# Test system: LATS2
# Conditions: concentration: 1 μM, replicates: in singlicate; n = 1
# 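Note: KINOMEscan kinase panel screen.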
row,SMILES,%Inh
1,COC(=O)C(Cc1ccccc1)NC(=O)NC1CCN(c2ccnc(Nc3ccc(F)cc3)n2)C1 (stereo not drawn) [GSK1379714],15%
2,CSc1ccc(-c2nc3n(c2-c2ccncc2)CCC3)cc1 [SKF-105561],13%
3,COc1ccc(Nc2nccc(N3CCC(NC(=O)c4cc5ccccc5s4)C3)n2)cc1 (stereo not drawn) [GSK1379738],1%
4,Cc1ccc(NC(=O)Nc2ccc(Cl)cc2)cc1-c1ccc(C(=O)Nc2ccncc2)cc1 [GSK1398472],0%
5,CC(C)c1ccc(O)cc1Nc1ccnc2ccc(C(F)(F)F)cc12 [GW482059],0%
6,COC(=O)c1cccc(NC(=O)NC2CCN(c3ccnc(Nc4ccc(F)cc4)n3)C2)c1 (stereo not drawn) [GSK1379725],0%
7,O=c1cc(N2CCOCC2)nc2n(Cc3ccccc3F)ccn12 [GSK2297428],0%
8,Cc1ccccc1-c1cc(-c2c[nH]nc2-c2ccccn2)ccn1 [GW680061],0%
9,COc1ccc(Nc2nccc(NCCNC(=O)Nc3cc(C)ccc3C)n2)cc1 [GSK1379899],0%
10,FC(F)(F)c1ccccc1-c1cc(-c2c[nH]nc2-c2ccccn2)ccn1 [GW679396],0%
11,Cc1ccccc1Cn1ccn2c(=O)cc(N3CCOCC3)nc12 [GSK2269905],0%
12,Cc1ccc(NC(=O)Nc2ccc(Cl)c(C(F)(F)F)c2)cc1-c1ccc(C(=O)Nc2ccncc2)cc1 [GSK1398470],15%
13,CCc1ccc(-c2ccc3c(c2)-c2n[nH]cc2S(=O)(=O)N3C)cc1,0%
14,CNCc1ccc2nc(NC(=O)c3ccc(C(C)(C)C)cc3)cn2c1,6%
15,Fc1ccc(-c2nn3cccc(F)c3c2-c2ccncc2)cc1 [GW475620],0%
16,CNc1nc(-c2ccc3c(N)n[nH]c3c2)cc(N2C[C@@H](C(=O)Nc3ccccc3)CC[C@H]2C)n1 [GSK2298859],3%
17,Cc1ccc(NC(=O)Nc2ccccc2F)cc1-c1ccc(C(=O)Nc2ccncc2)cc1 [GSK1398477],2%
18,Cc1ccc(NC(=O)c2ccc(Cl)cc2)cc1-c1ccc(C(=O)Nc2ccncc2)cc1 [GSK1398467],0%

row,SMILES,%Inh
1,COC(=O)C(NC(=O)NC1CCN(c2ccnc(Nc3ccc(F)cc3)n2)C1)c1ccccc1 (stereo not drawn) [GSK1379712],5%
2,Nc1nccc(-c2c(-c3ccc(F)cc3)ncn2C2CCN(Cc3ccccc3)CC2)n1 [SB-219980],0%
3,NS(=O)(=O)c1cccc(N/C=C2\C(=O)Nc3ccc(S(=O)(=O)Cc4c(Cl)cccc4Cl)cc32)c1 [GSK398099],22%
4,CN1c2ccc(-c3ccc(C(N)=O)cc3)cc2-c2[nH]ncc2S1(=O)=O,0%
5,CNC(=O)c1ccc(C)c(-n2c(C)cc(OCc3ccc(F)cc3F)c(Br)c2=O)c1,0%
6,Nc1ncnc2occ(-c3ccc4c(c3)CCN4C(=O)Cc3cc(F)ccc3F)c12 [GSK2645446],19%
7,Cc1c(Cn2c(C)c(C)n3c(=O)cc(N4CCOCC4)nc23)cccc1C(F)(F)F [GSK2328680],1%
8,Cc1ccc(-c2nc(Nc3ccncc3)c3ccccc3n2)s1 [GSK189015],0%
9,O=C1NC(=O)C(c2ccc(Cl)cc2)=C1Nc1cccc(Cl)c1 [SB-317651],9%
10,Cn1cnc2c(N)ncnc21 [SKF-97623],0%
11,Cc1ccc(NC(=O)Nc2ccccc2)cc1-c1ccc(C(=O)Nc2ccncc2)cc1 [GSK1398471],0%
12,CCn1c(-c2c(N)noc2C)nc2cnccc21 [SB-737856],0%
13,COc1ccc(Nc2nccc(-c3ccc(NC(=O)c4cc5cc(F)ccc5[nH]4)cc3)n2)cc1 [GSK1229496],1%
14,Nc1cccc(-c2ccc3c(N)n[nH]c3c2)n1 [GSK2192730],17%
15,CS(=O)(=O)CCNCc1nc(-c2ccc3ncnc(Nc4ccc(OCc5ccccc5)c(Cl)c4)c3c2)cs1.Cl [GW582764],0%
16,COc1ccc(Nc2nccc(N3CCC(NC(=O)C(C)c4ccc(Cl)cc4)C3)n2)cc1 (stereo not drawn) [GSK1379735],0%
17,Cc1cnc(N)c(/C=C/c2cncc(C(=O)NCCc3ccc(Cl)cc3Cl)c2)c1.Cl [GSK190937],36%
18,O=C(Nc1n[nH]c2nc(-c3cccs3)c(Br)cc12)C1CC1 [SB-735297],3%

# Test system: LCK
# Conditions: concentration: 1 μM, replicates: in singlicate; n = 1
row,SMILES,%Inh
1,COC(=O)C(Cc1ccccc1)NC(=O)NC1CCN(c2ccnc(Nc3ccc(F)cc3)n2)C1 (stereo not drawn) [GSK1379714],21%
2,CSc1ccc(-c2nc3n(c2-c2ccncc2)CCC3)cc1 [SKF-105561],0%
3,COc1ccc(Nc2nccc(N3CCC(NC(=O)c4cc5ccccc5s4)C3)n2)cc1 (stereo not drawn) [GSK1379738],16%
4,Cc1ccc(NC(=O)Nc2ccc(Cl)cc2)cc1-c1ccc(C(=O)Nc2ccncc2)cc1 [GSK1398472],60%
5,CC(C)c1ccc(O)cc1Nc1ccnc2ccc(C(F)(F)F)cc12 [GW482059],22%
6,COC(=O)c1cccc(NC(=O)NC2CCN(c3ccnc(Nc4ccc(F)cc4)n3)C2)c1 (stereo not drawn) [GSK1379725],0%
7,O=c1cc(N2CCOCC2)nc2n(Cc3ccccc3F)ccn12 [GSK2297428],28%
8,Cc1ccccc1-c1cc(-c2c[nH]nc2-c2ccccn2)ccn1 [GW680061],5%
9,COc1ccc(Nc2nccc(NCCNC(=O)Nc3cc(C)ccc3C)n2)cc1 [GSK1379899],26%
10,FC(F)(F)c1ccccc1-c1cc(-c2c[nH]nc2-c2ccccn2)ccn1 [GW679396],17%
11,Cc1ccccc1Cn1ccn2c(=O)cc(N3CCOCC3)nc12 [GSK2269905],16%
12,Cc1ccc(NC(=O)Nc2ccc(Cl)c(C(F)(F)F)c2)cc1-c1ccc(C(=O)Nc2ccncc2)cc1 [GSK1398470],57%
13,CCc1ccc(-c2ccc3c(c2)-c2n[nH]cc2S(=O)(=O)N3C)cc1,4%
14,CNCc1ccc2nc(NC(=O)c3ccc(C(C)(C)C)cc3)cn2c1,2%
15,Fc1ccc(-c2nn3cccc(F)c3c2-c2ccncc2)cc1 [GW475620],18%
16,CNc1nc(-c2ccc3c(N)n[nH]c3c2)cc(N2C[C@@H](C(=O)Nc3ccccc3)CC[C@H]2C)n1 [GSK2298859],22%
17,Cc1ccc(NC(=O)Nc2ccccc2F)cc1-c1ccc(C(=O)Nc2ccncc2)cc1 [GSK1398477],68%
18,Cc1ccc(NC(=O)c2ccc(Cl)cc2)cc1-c1ccc(C(=O)Nc2ccncc2)cc1 [GSK1398467],68%

row,SMILES,%Inh
1,COC(=O)C(NC(=O)NC1CCN(c2ccnc(Nc3ccc(F)cc3)n2)C1)c1ccccc1 (stereo not drawn) [GSK1379712],18%
2,Nc1nccc(-c2c(-c3ccc(F)cc3)ncn2C2CCN(Cc3ccccc3)CC2)n1 [SB-219980],0%
3,NS(=O)(=O)c1cccc(N/C=C2\C(=O)Nc3ccc(S(=O)(=O)Cc4c(Cl)cccc4Cl)cc32)c1 [GSK398099],13%
4,CN1c2ccc(-c3ccc(C(N)=O)cc3)cc2-c2[nH]ncc2S1(=O)=O,5%
5,CNC(=O)c1ccc(C)c(-n2c(C)cc(OCc3ccc(F)cc3F)c(Br)c2=O)c1,1%
6,Nc1ncnc2occ(-c3ccc4c(c3)CCN4C(=O)Cc3cc(F)ccc3F)c12 [GSK2645446],5%
7,Cc1c(Cn2c(C)c(C)n3c(=O)cc(N4CCOCC4)nc23)cccc1C(F)(F)F [GSK2328680],18%
8,Cc1ccc(-c2nc(Nc3ccncc3)c3ccccc3n2)s1 [GSK189015],7%
9,O=C1NC(=O)C(c2ccc(Cl)cc2)=C1Nc1cccc(Cl)c1 [SB-317651],0%
10,Cn1cnc2c(N)ncnc21 [SKF-97623],0%
11,Cc1ccc(NC(=O)Nc2ccccc2)cc1-c1ccc(C(=O)Nc2ccncc2)cc1 [GSK1398471],35%
12,CCn1c(-c2c(N)noc2C)nc2cnccc21 [SB-737856],10%
13,COc1ccc(Nc2nccc(-c3ccc(NC(=O)c4cc5cc(F)ccc5[nH]4)cc3)n2)cc1 [GSK1229496],0%
14,Nc1cccc(-c2ccc3c(N)n[nH]c3c2)n1 [GSK2192730],0%
15,CS(=O)(=O)CCNCc1nc(-c2ccc3ncnc(Nc4ccc(OCc5ccccc5)c(Cl)c4)c3c2)cs1.Cl [GW582764],17%
16,COc1ccc(Nc2nccc(N3CCC(NC(=O)C(C)c4ccc(Cl)cc4)C3)n2)cc1 (stereo not drawn) [GSK1379735],33%
17,Cc1cnc(N)c(/C=C/c2cncc(C(=O)NCCc3ccc(Cl)cc3Cl)c2)c1.Cl [GSK190937],7%
18,O=C(Nc1n[nH]c2nc(-c3cccs3)c(Br)cc12)C1CC1 [SB-735297],16%
